The source of these data is PubChem BioAssay.

Structures are written as SMILES. Unmarked numbers belong to inactive results. For some of these results: Results with a measured potency or affinity are listed apart. Active and inactive are the calls of the source. Unless noted, the rule behind the calls is not given here.

Assay [1] in a line: antimalarial activity against Dd2 strain (AID 2302;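 active = growth inhibition above 50% at the single 2 µM test dose, taken to imply half-maximal potency below 2 µM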;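 note: 0% = DMSO untreated growth and 100% = chloroquine plus artemisinin killed control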). The following applies: P. falciparum Dd2 in RBCs, LDH growth readout, 72 h; at 2 µM; stronger effect = higher value.
Assay [2] can be described thus: human hepatoma cell viability loss – ATP luminescence, cytotoxicity control for P. falciparum antimalarial project, primary screen (AID 2303;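 active = inhibition above 50%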;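 note: 0% = DMSO wells and 100% = digitonin-killed cells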). The note with it: HepG2 viability, 24-48 h, at 10 µM, stronger effect = higher value.
Assay [3] deals with L-lactate dehydrogenase (Plasmodium falciparum (isolate CDC / Honduras)) (UniProt Q27743). Kind of assay: PfLDH activity inhibition – cell lysate, 3D7 strain, counter-screen for P. falciparum growth inhibition project (AID 2304).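 Note: 0% = vehicle and 100% = reference inhibitor.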 The note with it: P. falciparum 3D7 crude extract, LDH APAD/NBT absorbance; at 2 µM; stronger effect = higher value. A general note: The purpose of a counterscreen is to sort out artefacts and off-target activity.

A short description of assay [4]: inhibition of 3D7 malaria parasite growth – strain 3D7 (AID 2306).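 Note: 0% = DMSO wells and 100% = chloroquine plus artemisinin control wells.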 The following applies: P. falciparum 3D7 erythrocytic growth, LDH absorbance, 72 h; at 2 µM; stronger effect = higher value.
The target in assay [5] is Calcium-dependent protein kinase 1 (Plasmodium falciparum (isolate 3D7)) (UniProt P62344). Kind of assay: PfCDPK1 kinase inhibitors, biochemical, TCAMS library (AID 1159585; cut-off not given, nearly all actives have IC50 up to about 0.98 µM;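 note: inhibitors leave more ATP so luminescence rises with inhibition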). The following applies: recombinant PfCDPK1, Kinase-Glo ATP depletion luminescence. For orientation: Kinase-Glo measures the ATP left after a reaction by luminescence.
Assay [6] addresses Plasmodium falciparum protein kinase 6 (PK6, PF3D7_1337100) (UniProt Q8IDW1). The assay is described as follows: PfPK6 kinase inhibitors, biochemical, TCAMS library (AID 1159586). The note with it: recombinant PfPK6, Kinase-Glo ATP depletion luminescence.
The target of assay [7] is Protein kinase 7 (PK7), Plasmodium falciparum 3D7 (PF3D7_0213400) (UniProt Q7YTF7). The assay is described as follows: inhibition of Plasmodium PK7 catalytic activity – biochemical, TCAMS antimalarial set, Kinase-Glo luminescence (AID 1159587). The note with it: recombinant PfPK7, Kinase-Glo ATP depletion luminescence.
Assay [8] addresses Calcium-dependent protein kinase 4 (Plasmodium falciparum (isolate 3D7)) (UniProt Q8IBS5). Kind of assay: PfCDPK4 kinase inhibitors, biochemical, TCAMS library (AID 1159588; cut-off not given, nearly all actives have IC50 up to about 0.91 µM). The following applies: recombinant PfCDPK4, Kinase-Glo ATP depletion luminescence.

Plasmodium falciparum protein kinase 6 (PK6, PF3D7_1337100), sequence (Q8IDW1 1-305): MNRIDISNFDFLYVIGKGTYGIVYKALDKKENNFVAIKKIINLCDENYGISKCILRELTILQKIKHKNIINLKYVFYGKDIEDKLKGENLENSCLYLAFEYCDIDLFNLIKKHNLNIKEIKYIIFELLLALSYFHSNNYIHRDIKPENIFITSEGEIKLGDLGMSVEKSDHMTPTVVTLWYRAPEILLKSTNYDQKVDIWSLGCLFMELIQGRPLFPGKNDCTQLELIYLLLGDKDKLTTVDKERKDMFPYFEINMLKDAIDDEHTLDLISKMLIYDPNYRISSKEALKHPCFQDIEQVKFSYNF
Calcium-dependent protein kinase 1 (Plasmodium falciparum (isolate 3D7)), sequence (P62344 whole entry, looked up): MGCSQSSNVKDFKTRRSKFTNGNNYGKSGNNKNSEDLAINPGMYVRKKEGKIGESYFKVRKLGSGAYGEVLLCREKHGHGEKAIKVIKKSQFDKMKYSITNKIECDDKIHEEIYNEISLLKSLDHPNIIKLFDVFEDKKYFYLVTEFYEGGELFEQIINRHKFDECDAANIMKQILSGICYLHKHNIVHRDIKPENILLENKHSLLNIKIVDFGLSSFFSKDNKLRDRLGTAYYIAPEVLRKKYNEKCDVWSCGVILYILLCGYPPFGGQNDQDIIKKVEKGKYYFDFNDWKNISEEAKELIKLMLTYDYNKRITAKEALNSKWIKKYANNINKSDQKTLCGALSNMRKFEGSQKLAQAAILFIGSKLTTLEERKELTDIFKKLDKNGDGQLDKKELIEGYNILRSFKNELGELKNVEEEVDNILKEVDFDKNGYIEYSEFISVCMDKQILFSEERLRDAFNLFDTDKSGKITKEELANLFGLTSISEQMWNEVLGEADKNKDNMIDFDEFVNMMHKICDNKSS
L-lactate dehydrogenase (Plasmodium falciparum (isolate CDC / Honduras)), sequence (Q27743 whole entry, looked up): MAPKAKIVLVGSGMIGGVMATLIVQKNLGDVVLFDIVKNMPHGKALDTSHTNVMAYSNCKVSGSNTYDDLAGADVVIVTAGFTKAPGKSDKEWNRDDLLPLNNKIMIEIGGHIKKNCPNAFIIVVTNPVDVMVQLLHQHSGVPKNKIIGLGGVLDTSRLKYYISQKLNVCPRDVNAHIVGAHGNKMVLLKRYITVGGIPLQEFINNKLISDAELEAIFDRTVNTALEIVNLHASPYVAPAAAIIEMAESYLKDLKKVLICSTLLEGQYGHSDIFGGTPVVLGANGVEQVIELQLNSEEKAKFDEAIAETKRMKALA
Protein kinase 7 (PK7), Plasmodium falciparum 3D7 (PF3D7_0213400), sequence (Q7YTF7 1-343): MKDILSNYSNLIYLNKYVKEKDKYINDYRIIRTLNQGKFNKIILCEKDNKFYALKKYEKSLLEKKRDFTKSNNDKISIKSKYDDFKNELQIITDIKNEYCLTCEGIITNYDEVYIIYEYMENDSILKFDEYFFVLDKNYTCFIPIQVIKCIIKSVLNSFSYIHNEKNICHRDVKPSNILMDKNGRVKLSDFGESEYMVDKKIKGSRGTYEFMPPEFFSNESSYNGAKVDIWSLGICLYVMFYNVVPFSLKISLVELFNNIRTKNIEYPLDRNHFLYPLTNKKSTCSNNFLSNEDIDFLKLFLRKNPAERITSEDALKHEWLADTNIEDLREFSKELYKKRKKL
Calcium-dependent protein kinase 4 (Plasmodium falciparum (isolate 3D7)), sequence (Q8IBS5 whole entry, looked up): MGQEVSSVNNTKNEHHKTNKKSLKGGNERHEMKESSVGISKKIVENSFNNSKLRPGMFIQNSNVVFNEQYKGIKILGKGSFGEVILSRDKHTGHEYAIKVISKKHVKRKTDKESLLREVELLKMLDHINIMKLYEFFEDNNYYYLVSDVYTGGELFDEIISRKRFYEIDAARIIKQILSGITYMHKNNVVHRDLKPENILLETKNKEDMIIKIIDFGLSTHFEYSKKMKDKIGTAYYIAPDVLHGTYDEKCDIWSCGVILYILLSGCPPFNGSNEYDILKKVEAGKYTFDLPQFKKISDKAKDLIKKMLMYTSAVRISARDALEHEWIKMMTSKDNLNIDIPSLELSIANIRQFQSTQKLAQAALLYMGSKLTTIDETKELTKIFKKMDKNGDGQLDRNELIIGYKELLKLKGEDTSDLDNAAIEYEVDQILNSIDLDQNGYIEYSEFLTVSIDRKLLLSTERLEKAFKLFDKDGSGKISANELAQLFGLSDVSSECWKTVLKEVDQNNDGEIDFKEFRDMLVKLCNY

As to `O=C1Nc2cccc3c2C1(CCCCN1CCC(c2c[nH]c4cc(C(F)(F)F)ccc24)CC1)CCC3` (stereo not given), the growth inhibition was 79% (active) in assay [1] and 99% (active) in assay [4]. Moreover, the inhibition – broadly, the change of the read-out against control, counted positive when it falls – in assay [2] was 99% (active); in assay [3], 3%. Further, the outcome in assay [5], in assay [6], in assay [7] and in assay [8] was inactive.

With `CCCCCCn1c(Sc2ccc(C#N)c([N+](=O)[O-])c2)nnc1-c1ccc(N(C)C)cc1`, the values for the growth inhibition in assay [1] and in assay [4] were 25% and 92% (active), respectively. The figures for the inhibition in assay [2] and in assay [3] were -1% and 7%, respectively. Further, the result in assay [5], in assay [6], in assay [7] and in assay [8] was inactive.

Turning to `O=C(Nc1cccc(-c2cccc(-c3nc4ccc(F)cc4[nH]3)c2)c1)c1ccoc1`, the growth inhibition in assay [1] was 35%; in assay [4], 98% (active). Moreover, the inhibition in assay [2] is 36%; in assay [3], 5%. Moreover, the result in assay [5], in assay [6], in assay [7] and in assay [8] was inactive.

With `COc1ccc2nccc([C@@H](O)CN3CCC(NC(=O)c4cc5c(Cl)cc(Cl)cc5[nH]4)CC3)c2c1`, the figures for the growth inhibition in assay [1] and in assay [4] were 98% (active) and 100% (active), respectively. Further, the inhibition in assay [2] was 22%; in assay [3] it was -3%. For the same compound, the outcome in assay [5], in assay [6], in assay [7] and in assay [8] was inactive.

With `CN(C)S(=O)(=O)c1ccc(C(=O)N(c2nc(-c3ccccc3)cs2)C2CCCCC2)cc1`, the growth inhibition in assay [1] is 46%; in assay [4], 98% (active). The inhibition was 7% in assay [2] and -3% in assay [3]. The outcome in assay [5], in assay [6], in assay [7] and in assay [8] was inactive.

For the compound `CCCNc1ccc(-c2cc(C(N)=O)c3[nH]cc(C4CCN(S(=O)(=O)CC)CC4)c3c2)cn1`, the figures for the growth inhibition in assay [1] and in assay [4] were 42% and 99% (active), respectively. The inhibition in assay [2] is 6%; in assay [3], -1%. Moreover, the result in assay [5], in assay [6], in assay [7] and in assay [8] was inactive.

Turning to `CN(C)CCN(C)Cc1ccc(-c2ccc(NS(=O)(=O)c3cccc4cccnc34)cc2)cc1`, the values for the growth inhibition in assay [1] and in assay [4] were 16% and 93% (active), respectively. Further, the inhibition in assay [2] is 23%; in assay [3], -1%. Also, the outcome in assay [5], in assay [6], in assay [7] and in assay [8] was inactive.

In the case of `Fc1cccc(COc2ccc(Nc3ncnc4sc(C#Cc5ncc[nH]5)cc34)cc2Cl)c1`, the growth inhibition in assay [1] was 95% (active); in assay [4], 100% (active). The inhibition was 55% (active) in assay [2] and -3% in assay [3]. Moreover, the outcome in assay [5], in assay [6], in assay [7] and in assay [8] was inactive.

As to `O=C(NCCc1ccccc1F)c1ccc(N2CCN(c3ccncc3)CC2)cn1`, the growth inhibition is 18% in assay [1] and 93% (active) in assay [4]. The inhibition in assay [2] was 8%; in assay [3] it was -2%. In addition, the result in assay [5], in assay [6], in assay [7] and in assay [8] was inactive.

Regarding `Cc1c(N=O)cc(C(C)(C)C)c(O)c1C(=O)Nc1ccc([N+](=O)[O-])cc1Cl`, the growth inhibition in assay [1] is 98% (active); in assay [4], 100% (active). The inhibition is 72% (active) in assay [2] and 1% in assay [3]. Besides, the result in assay [5], in assay [6], in assay [7] and in assay [8] was inactive.

For `Cc1ccccc1C(=O)NC(NC(=S)Nc1ccc([N+](=O)[O-])cc1)C(Cl)(Cl)Cl` (stereo not given), the figures for the growth inhibition in assay [1] and in assay [4] were 39% and 101% (active), respectively. Besides, the results for the inhibition in assay [2] and in assay [3] were -7% and 0%, respectively. The result in assay [5], in assay [6], in assay [7] and in assay [8] was inactive.

For `Cc1cc(=O)oc2c1ccc1oc(C(O)c3ccc(Cl)cc3)c(C)c12` (stereo not given), the growth inhibition was 96% (active) in assay [1] and 95% (active) in assay [4]. The inhibition was -7% in assay [2] and 1% in assay [3]. Further, the outcome in assay [5], in assay [6], in assay [7] and in assay [8] was inactive.

Consider `CN1CCN(CC(=O)Nc2ccc(-c3cccc(-c4nc5ccc(C(F)(F)F)cc5[nH]4)c3)cc2)CC1`, for which the growth inhibition is 93% (active) in assay [1] and 101% (active) in assay [4]. The inhibition in assay [2] is 45%; in assay [3], -5%. Also, the result in assay [5], in assay [6], in assay [7] and in assay [8] was inactive.

Regarding `CCCCCCN(CCCCCC)CC(O)c1cc(-c2ccc(Cl)cc2)nc2c(C)cc(C)cc12` (stereo not given), the growth inhibition in assay [1] and in assay [4] was 98% (active) in each case. In addition, the inhibition in assay [2] is 27%; in assay [3], -2%. The outcome in assay [5], in assay [6], in assay [7] and in assay [8] was inactive.

Turning to `CCN(CCO)CCc1cccc(Nc2nccc(-c3c(-c4ccc(NC(=O)N(CC)CC)cc4)nn4ccccc34)n2)c1`, the growth inhibition was 95% (active) in assay [1] and 101% (active) in assay [4]. The figures for the inhibition in assay [2] and in assay [3] were 46% and 2%, respectively. The result in assay [5], in assay [6], in assay [7] and in assay [8] was inactive.

With `CCCN1CCN(c2cc(S(=O)(=O)Nc3ccc(C(=O)NCc4cccc(C(F)(F)F)c4)cc3)ccc2OC)CC1`, the growth inhibition in assay [1] is 8%; in assay [4], 92% (active). Besides, the inhibition in assay [2] was 27%; in assay [3] it was -3%. Moreover, the result in assay [5], in assay [6], in assay [7] and in assay [8] was inactive.

In the case of `Cc1cc(N(CCCN(C)C)Cc2cc(F)cc(F)c2)nc(Nc2ccc(Cl)cc2)n1`, the figures for the growth inhibition in assay [1] and in assay [4] were 97% (active) and 99% (active), respectively. Further, the results for the inhibition in assay [2] and in assay [3] were 37% and -2%, respectively. Besides, the outcome in assay [5], in assay [6], in assay [7] and in assay [8] was inactive.

For `CC1(C)N=C(N)N=C(N)N1OCCc1ccccc1`, the figures for the growth inhibition in assay [1] and in assay [4] were 95% (active) and 96% (active), respectively. Further, the figures for the inhibition in assay [2] and in assay [3] were 70% (active) and 2%, respectively. Besides, the result in assay [5], in assay [6], in assay [7] and in assay [8] was inactive.

In the case of `CCCN(C(=O)c1ccccc1C)c1nnc(-c2cccc(C)c2)s1`, the growth inhibition was 67% (active) in assay [1] and 91% (active) in assay [4]. In addition, the inhibition in assay [2] is 8%; in assay [3] it was -4%. Also, the result in assay [5], in assay [6], in assay [7] and in assay [8] was inactive.

Turning to `Cc1noc(C)c1-c1ccc2c(Nc3ccc(Cl)cc3)c(C(N)=O)cnc2c1`, the growth inhibition in assay [1] was 67% (active); in assay [4], 94% (active). In addition, the inhibition in assay [2] is 9%; in assay [3] it was 7%. In addition, the outcome in assay [5], in assay [6], in assay [7] and in assay [8] was inactive.
